Several values for one entry are separate records, joined by “and”; a condition that tells them apart may be missing. Equal entries are not always repeated. This is part of a sample that, as a whole, favours compounds with a hit. Of some 83,000 tested, about 20% had one in any assay.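 Step 1: grow cells in 96-well plates. Step 2: add test compound at a single concentration. Step 3: incubate 48 h. Step 4: record percent growth.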 Activity calls are given as the source filed them. The calls were made as follows: active = growth percent below 10; inactive = the rest.
Columns and labels:
Test in all cases: NCI-60 one-dose screen, 48 h (100 = growth as untreated, 0 = no growth, -100 = all killed)
Settings in all cases: 10 µM unless noted
HCT-15 colon = test system: HCT-15 colon
SNB-75 CNS = test system: SNB-75 CNS
SNB-19 CNS = test system: SNB-19 CNS
U251 CNS = test system: U251 CNS
PC-3 prostate = test system: PC-3 prostate
SK-MEL-5 melanoma = test system: SK-MEL-5 melanoma
UACC-62 melanoma = test system: UACC-62 melanoma
LOX IMVI melanoma = test system: LOX IMVI melanoma
SK-MEL-28 melanoma = test system: SK-MEL-28 melanoma
HT29 colon = test system: HT29 colon

Row | Compound | growth (HCT-15 colon) | growth (SNB-75 CNS) | growth (SNB-19 CNS) | growth (U251 CNS) | growth (PC-3 prostate) | growth (SK-MEL-5 melanoma) | growth (UACC-62 melanoma) | growth (LOX IMVI melanoma) | growth (SK-MEL-28 melanoma) | growth (HT29 colon)
1 | CC(C)Cc1ccc(C(C)C(=O)NCc2ccc(Cn3c(=O)sn(CCCCl)c3=O)cc2)cc1 (configuration not stated) | 103% (inactive) and -35.9% (active) | 105% (inactive) and -18% (active) | 91.2% (inactive) and 49.8% (inactive) | 95.6% (inactive) and 7.88% (active) | 91.9% (inactive) and -69.6% (active) | 91.8% (inactive) and -78.1% (active) | 92.6% (inactive) and -68.6% (active) | 90.7% (inactive) and -93.1% (active) | 107% (inactive) and -71.8% (active) | –
2 | ClC/C=C/CSc1ncnc2nc[nH]c12 | 104% (inactive) and 99.7% (inactive) | 108% (inactive) and 92.7% (inactive) | 98.6% (inactive) and 102% (inactive) | 96.7% (inactive) and 102% (inactive) | 100% (inactive) and 98.1% (inactive) | 100% (inactive) and 112% (inactive) | 99.9% (inactive) and 103% (inactive) | 98.7% (inactive) and 97.3% (inactive) | 111% (inactive) and 101% (inactive) | –
3 | O=C(O)c1cc(C(=O)O)cc([N+](=O)[O-])c1 | 104% (inactive) | – | 106% (inactive) | 100% (inactive) | 96.4% (inactive) | 104% (inactive) | 105% (inactive) | 97.4% (inactive) | 118% (inactive) | 105% (inactive)
4 | Oc1c(CN2CCCCC2)ccc2cccnc12 | 33.6% (inactive) and 30.3% (inactive) | 82.5% (inactive) and 85.6% (inactive) | 65.9% (inactive) and 74.1% (inactive) | 41.8% (inactive) and 38.7% (inactive) | 52.1% (inactive) and 39% (inactive) | 45% (inactive) and -25.6% (active) | 46% (inactive) and 45.6% (inactive) | 27.3% (inactive) and 44.1% (inactive) | 85.2% (inactive) and 85.7% (inactive) | –
5 | O=C1c2c(O)cc(O)cc2OC(c2ccc(O)c(O)c2)C1O (configuration not stated) | 108% (inactive) | – | 101% (inactive) | 102% (inactive) | 96.4% (inactive) | 104% (inactive) | 106% (inactive) | – | 108% (inactive) | 110% (inactive)
6 | N#C/C(=C/c1c(O)ccc2ccccc12)C(N)=O | 100% (inactive) | – | 109% (inactive) | 103% (inactive) | 94% (inactive) | 94.1% (inactive) | 104% (inactive) | 55.9% (inactive) | 110% (inactive) | 101% (inactive)
7 | c1ccc(N(c2ccccc2)c2ccccc2)cc1 | 99.8% (inactive) | – | 102% (inactive) | 102% (inactive) | 101% (inactive) | 113% (inactive) | 104% (inactive) | 94.5% (inactive) | 117% (inactive) | 97% (inactive)
8 | CCCCCn1sc(=O)n(Cc2ccc(CNC(=O)C(C)c3ccc(CC(C)C)cc3)cc2)c1=O (configuration not stated) | 101% (inactive) and -35% (active) | – | 98.7% (inactive) and 43.3% (inactive) | 87.4% (inactive) and 8.32% (active) | 93.7% (inactive) and -64.4% (active) | 101% (inactive) and -89.2% (active) | 96.9% (inactive) and -65.1% (active) | 104% (inactive) and -92.7% (active) | 107% (inactive) and -52.5% (active) | –
9 | O=C(CCc1ccc(O)cc1)N/N=C/c1cc(Br)ccc1O | 28.7% (inactive) | 79.4% (inactive) | 69.6% (inactive) | – | 38.8% (inactive) | 45.3% (inactive) | 37.7% (inactive) | 21.1% (inactive) | 69.5% (inactive) | –
10 | O=C(N/N=C/c1ccccc1)N/N=C/c1ccccc1 | 104% (inactive) and 103% (inactive) | 103% (inactive) and 88% (inactive) | 105% (inactive) and 106% (inactive) | 114% (inactive) and 97.8% (inactive) | 97.7% (inactive) | 106% (inactive) and 94.5% (inactive) | 101% (inactive) | 117% (inactive) and 103% (inactive) | 121% (inactive) and 113% (inactive) | –
11 | CCN(CC)C(=S)SSC(=S)N(CC)CC | 81.4% (inactive) and 109% (inactive) | 72.6% (inactive) and 93.2% (inactive) | 85.4% (inactive) and 97% (inactive) | 58.5% (inactive) and 100% (inactive) | 68.5% (inactive) and 108% (inactive) | 40.2% (inactive) and 110% (inactive) | 69.6% (inactive) and 105% (inactive) | 53% (inactive) and 98.4% (inactive) | 61.5% (inactive) and 106% (inactive) | –
12 | CC1=CC(=O)c2ccc(C)cc2C1=O | – | – | – | – | – | – | -90.3% [100 µM] (active) and -100% [100 µM] (active) | – | – | –
13 | CC(=O)C(/C=N/C(N)=O)=C(/C)O | 104% (inactive) | 93.8% (inactive) | 103% (inactive) | 99.6% (inactive) | 100% (inactive) | 110% (inactive) | – | 92.9% (inactive) | 115% (inactive) | –
14 | CC(=O)C1=C(C)N2C(=NC3=C(CCc4ccccc43)C2c2cccc(Br)c2)S1 (configuration not stated) | – | – | – | – | – | – | 52.3% [100 µM] (inactive) and 8.59% [100 µM] (active) | – | – | –
15 | COc1ccc2cc3[n+](cc2c1OC)CCc1cc2c(cc1-3)OCO2 | 105% (inactive) and 93.4% (inactive) | – | 38.6% (inactive) and 42.2% (inactive) | – | 60.1% (inactive) and 60.6% (inactive) | 7.33% (active) and 24.3% (inactive) | 54.8% (inactive) and 64.9% (inactive) | 83.6% (inactive) and 86.5% (inactive) | 94% (inactive) | –
16 | O=C(Nc1ccc(Cl)cc1)c1cc2ccccc2cc1O | 12.8% (inactive) and 15.8% (inactive) | 52.6% (inactive) and 53.1% (inactive) | 37.7% (inactive) and 29.6% (inactive) | – | 11.5% (inactive) and -13.1% (active) | 14% (inactive) and 0.898% (active) | – | 37.3% (inactive) and 12% (inactive) | 43.8% (inactive) and 45.1% (inactive) | –
17 | CCCCCCCCCCCCCCCc1cc(O)ccc1N | 89.4% (inactive) and 75.6% (inactive) | – | 96.8% (inactive) and 118% (inactive) | – | 34.6% (inactive) and 22.2% (inactive) | 100% (inactive) and 78.6% (inactive) | 84.3% (inactive) | 34.5% (inactive) and -35.1% (active) | 106% (inactive) and 103% (inactive) | –
18 | Clc1ccc(C2C3COc4ccccc4C3=NN2c2ccccc2)cc1 (configuration not stated) | – | – | – | – | – | – | 37.4% [100 µM] (inactive) and 0.301% [100 µM] (active) | – | – | –
19 | Cc1cc2nn(C3CCCO3)nc2cc1C (configuration not stated) | – | – | – | – | – | – | 70.8% [100 µM] (inactive) and 101% [100 µM] (inactive) | – | – | –
20 | Nc1ncnc2c1ncn2C1CC(O)C(CO)O1 (configuration not stated) | 107% (inactive) and 111% (inactive) | 89.7% (inactive) and 92.9% (inactive) | 107% (inactive) and 103% (inactive) | 102% (inactive) and 100% (inactive) | 110% (inactive) and 102% (inactive) | 115% (inactive) and 108% (inactive) | – | 103% (inactive) and 105% (inactive) | 123% (inactive) and 115% (inactive) | –

From PubChem BioAssay (NCI)
